This note sets out measurements from PubChem BioAssay (NCI).

Structures are written as SMILES. This is part of a sample that, as a whole, favours compounds with a hit. Of some 83,000 tested, about 20% had one in any assay.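 Assay: single dose, 48 h. Readout: percent growth (0 = no net growth; negative = cell death). Active: <10.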 Unmarked numbers belong to inactive results. Calls of active or inactive are those of the source.

Holding throughout (assay): NCI-60 one-dose screen, 48 h (100 = growth as untreated, 0 = no growth, -100 = all killed)
The subject of experiment [1] is HCT-15 colon. The conditions noted are these: 10 µM unless noted.
For experiment [2], the system named is HT29 colon. The conditions noted are these: 10 µM unless noted.
Experiment [3] relates to SNB-75 CNS. The conditions noted are these: 10 µM unless noted.
The subject of experiment [4] is SNB-19 CNS. The conditions noted are these: 10 µM unless noted.
The subject of experiment [5] is U251 CNS. The conditions noted are these: 10 µM unless noted.
In experiment [6] the test system is PC-3 prostate. The settings on record: 10 µM unless noted.
Experiment [7] relates to SK-MEL-5 melanoma. The conditions noted are these: 10 µM unless noted.
Experiment [8] concerns UACC-62 melanoma. The conditions noted are these: 10 µM unless noted.
Experiment [9] has as its system LOX IMVI melanoma. The conditions noted are these: 10 µM unless noted.
Experiment [10] concerns SK-MEL-28 melanoma. The settings on record: 10 µM unless noted.
The subject of experiment [11] is EKVX NSCLC. The settings on record: 10 µM unless noted.
The test system of experiment [12] is SN12C renal. The conditions noted are these: 10 µM unless noted.
In experiment [13] the test system is UO-31 renal. The settings on record: 10 µM unless noted.
Experiment [14] concerns TK-10 renal. The settings on record: 10 µM unless noted.
The test system of experiment [15] is ACHN renal. The conditions noted are these: 10 µM unless noted.
Experiment [16] deals with CAKI-1 renal. The settings on record: 10 µM unless noted.
Experiment [17] concerns A498 renal. The settings on record: 10 µM.
In experiment [18] the test system is HL-60(TB) leukemia. The settings on record: 10 µM unless noted.
Experiment [19] concerns CCRF-CEM leukemia. The conditions noted are these: 10 µM unless noted.
Experiment [20] has as its system SK-MEL-2 melanoma. The settings on record: 10 µM unless noted.

Regarding `CCC(CC)CC1(C)CC2(C)CCOC2OO1` (stereo not drawn), the growth was 104% in experiment [1]; 100% in experiment [2]; 98.8% in experiment [3]; 103% in experiment [4]; 102% in [5]; 99.8% in [6]. The growth in [7] is 98.5%; in experiment [8] it was 95.4%; in experiment [9], 102%; in experiment [10], 109%; in experiment [11] it was 103%; in experiment [12], 102%. In addition, the growth in [13] was 88.8%; in experiment [14], 98%; in experiment [15], 111%; in [16] it was 95.7%; in [17] it was 90.8%; in experiment [18], 111%. For the same molecule, the growth in experiment [19] is 103%.
With `CC(=O)O[C@H]1CC[C@@]2(C)C(=CC[C@H]3[C@@H]4C[C@@H](N5CC5)[C@H](C(C)=O)[C@@]4(C)CC[C@@H]32)C1`, the growth is 91.6% in [1]; 85.9% in experiment [2]; 79.2% in [3]; 100% in experiment [4]; 91.5% in [5]; 77.9% in [6]. The growth was 85.2% in experiment [7]; 92.8% in [8]; 87.6% in [9]; 102% in [10]; 103% in experiment [20]; 88.9% in [12]. The growth in experiment [13] was 104%; in experiment [14] it was 105%; in experiment [15], 83.1%; in experiment [16] it was 89.3%; in experiment [17], 98.7%; in [19], 78%.
Consider `C#Cc1ccc2c(c1)C(c1ccccc1F)=NCC(=O)N2C`, for which the growth in [1] is 28%; in [2], 15.7%; in experiment [3], 51.7%; in [4] it was 49%; in experiment [5], 39.7%; in experiment [6] it was 55.8%. Besides, the growth in experiment [7] is 29.9%; in [8], 31.3%; in [9], 47.5%; in experiment [10], 63.8%; in [20] it was 19.4%; in [11], 48.9%. Besides, the growth is 72.5% in experiment [13], 55.1% in experiment [16], 19.2% in experiment [17] and 58.8% in experiment [19].
As to `COc1cc(C=Nc2cccc(C(=O)O)c2)ccc1N(CCCl)CCCl`, the growth was 97.8% in experiment [1]; 98.1% in [2]; 101% in experiment [3]; 102% in experiment [4]; 100% in experiment [5]; 101% in [6]. Moreover, the growth in [7] is 98.7%; in experiment [8], 96.7%; in experiment [9], 101%; in experiment [10] it was 103%; in experiment [20], 108%; in [12] it was 98.5%. Further, the growth is 84.6% in experiment [13]; 125% in experiment [14]; 81.8% in [15]; 95% in experiment [16]; 102% in [17]; 110% in experiment [18]. In experiment [19], the growth is 102%.
Take `CCCCCCCCCCCCCC[P+](CCCCCC)(CCCCCC)CCCCCC`: the growth was 7.54% (active) in experiment [1]; -58.2% (active) in experiment [2]; -31.4% (active) in experiment [3]; 8.99% (active) in [4]; -68.4% (active) in experiment [5]; -78.1% (active) in experiment [6]. In addition, the growth in experiment [7] is -100% (active); in [8], -28.1% (active); in [9], -68.5% (active); in [10], -97.8% (active); in experiment [20] it was -3.57% (active); in experiment [12], -79.1% (active). The growth is -36.6% (active) in experiment [13]; -43.3% (active) in [14]; -26% (active) in experiment [15]; 4.01% (active) in [16]; -48.3% (active) in experiment [17]; 43.1% in [18]. Besides, in [19], the growth was 26.5%.
As to `COc1ccc(S(=O)(=O)Nc2c(/C=C\c3cc(OC)c(OC)c(OC)c3)ccc(OC)c2O)cc1OC`, the growth is 15.6% in experiment [1]; 10% in experiment [2]; 43.8% in experiment [3]; 39% in experiment [4]; 12.9% in experiment [5]; 28.2% in experiment [6]. Further, the growth was -34.9% (active) in experiment [7]; 45.2% in [8]; 21.6% in experiment [9]; 58.6% in [10]; 9.91% (active) in [20]; 31% in experiment [12]. The growth in [13] was 49.3%; in experiment [14], 70.9%; in experiment [15], 29.6%; in experiment [16], 22.8%; in experiment [18], 4.28% (active); in experiment [19], 12%.
On to `C[C@]12C[C@@H](CO)[C@H](O)C[C@@H]1CC[C@@H]1[C@@H]2CC[C@]2(C)[C@@H](O)CC[C@@H]12`, for which the growth in [1] was 105%; in experiment [2], 84%; in experiment [3] it was 107%; in [4] it was 108%; in [5], 96.1%; in experiment [6], 95.1%. The growth is 103% in [7]; 106% in experiment [8]; 93.8% in experiment [9]; 105% in experiment [10]; 86% in [20]; 106% in experiment [12]. Also, the growth in experiment [13] is 89.6%; in [15], 101%; in [16], 94.1%; in [17], 95.1%; in experiment [18] it was 71%.
As for `CCNc1nc(Cl)nc(NCC)n1`, the growth in experiment [1] was 112%; in experiment [2], 107%; in experiment [3], 93.6%; in experiment [4] it was 93%; in experiment [5], 104%; in [6] it was 89.9%. For the same molecule, the growth in experiment [7] is 98.2%; in [8] it was 102%; in [9], 97.9%; in [10] it was 115%; in experiment [11], 86.5%; in experiment [12], 102%. The growth was 77.1% in experiment [13]; 116% in experiment [14]; 102% in experiment [15]; 77.3% in experiment [16]; 95.8% in experiment [17]; 98.4% in experiment [18].
For `ClCCN(CCCl)c1ccc(OCc2ccccc2)cc1`, the growth was 73.1% in experiment [1]; 76.7% in experiment [2]; 53.8% in [3]; 57.1% in experiment [4]; 40.5% in [5]; 63.1% in experiment [6]. Also, the growth is 82.7% in [7]; 44.2% in [8]; 38.9% in experiment [9]; 84.1% in [10]; 114% in [20]; 30.8% in [12]. Further, the growth was 38.6% in [13]; 96.3% in experiment [14]; 17.7% in [15]; 11.4% in experiment [16]; 68.9% in [17]; 10.6% in [18]. Moreover, the growth in [19] was 14.4%.
